GC-B act: GC-B (human) receptor activation. P20594. HEK293-GC-B cells, CNP EC30, cGMP TR-FRET; 0% at EC30 CNP, 100% saturating CNP. activation, % at 10 µM. 370,000 tested, 0.11% active. AID 1920062;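 active = activation at 10 µM reaching about 35% in either raw or pattern-adjusted values, limit read from the data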
PLC-beta3 inh: inhibitors of human phospholipase C beta3 | Purified PLC-beta3, fluorogenic substrate, fluorescence | inhibition, % at 12.2 µM | 370,000 tested, 0.18% active | AID 720704; in the data active = inhibition above about 11%
GC-A act: GC-A (human) enzyme activation; 370,000 tested, 0.14% active; HEK293 GC-A cells, cGMP TR-FRET, EC30 ANP; 0% at EC30 ANP, 100% saturating ANP; P16066; activation, % at 10 µM; in the data active = activation above about 40%
Target sequence (P16066 whole entry, looked up): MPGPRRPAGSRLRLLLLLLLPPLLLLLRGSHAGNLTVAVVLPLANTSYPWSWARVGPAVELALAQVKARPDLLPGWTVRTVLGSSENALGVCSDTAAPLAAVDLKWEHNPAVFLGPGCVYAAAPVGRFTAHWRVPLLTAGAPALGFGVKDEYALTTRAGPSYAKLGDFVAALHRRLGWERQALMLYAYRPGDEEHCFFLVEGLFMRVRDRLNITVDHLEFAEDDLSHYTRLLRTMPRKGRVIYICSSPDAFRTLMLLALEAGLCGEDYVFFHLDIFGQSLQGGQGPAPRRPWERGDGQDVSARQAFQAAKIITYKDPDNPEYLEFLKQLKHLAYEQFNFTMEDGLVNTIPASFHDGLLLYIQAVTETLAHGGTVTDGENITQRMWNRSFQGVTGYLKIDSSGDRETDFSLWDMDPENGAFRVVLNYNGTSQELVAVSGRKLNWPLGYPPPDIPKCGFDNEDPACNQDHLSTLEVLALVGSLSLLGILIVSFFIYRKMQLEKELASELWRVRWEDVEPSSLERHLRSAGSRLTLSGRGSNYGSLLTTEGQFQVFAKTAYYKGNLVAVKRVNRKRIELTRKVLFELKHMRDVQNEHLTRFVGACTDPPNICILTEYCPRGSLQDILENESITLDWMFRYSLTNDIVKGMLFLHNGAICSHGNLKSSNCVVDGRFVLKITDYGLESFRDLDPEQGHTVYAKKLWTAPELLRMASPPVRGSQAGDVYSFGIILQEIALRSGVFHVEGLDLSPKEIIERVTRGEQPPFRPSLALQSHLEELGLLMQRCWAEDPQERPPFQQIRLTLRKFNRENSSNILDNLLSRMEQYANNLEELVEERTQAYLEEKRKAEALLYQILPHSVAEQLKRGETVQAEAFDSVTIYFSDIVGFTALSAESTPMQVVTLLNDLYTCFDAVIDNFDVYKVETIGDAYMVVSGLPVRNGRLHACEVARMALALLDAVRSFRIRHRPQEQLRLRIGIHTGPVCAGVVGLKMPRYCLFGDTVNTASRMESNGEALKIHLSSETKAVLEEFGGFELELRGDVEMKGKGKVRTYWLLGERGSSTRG
PLCg1 inh: PLC-gamma1 (human) inhibition, primary screen. purified PLC-gamma1, fluorogenic substrate, fluorescence. AID 720700. inhibition, % at 12.2 µM. P19174. 370,000 tested, 0.84% active; in the data active = inhibition above about 9.5%
Each line names hits and unclear results; the compound was inactive in the other large screens. A selection: hits, their analogues and other compounds. The true share with any hit is near 1.2%.

CCCOc1ccc(F)cc1-c1cc(C(=O)Nc2cc(OC)c(OC)c(OC)c2)[nH]n1	none
Cc1ccc(C(=O)Nc2ccc(Oc3ccc(C(=O)O)c(C(=O)O)c3)cc2)cc1C	PLCg1 inh 11
O=C(O)c1cc(O)c2c(c1)[C@@H]([C@H]1c3cc(C(=O)O)cc(O)c3C(=O)c3c(O[C@@H]4O[C@H](CO)[C@@H](O)[C@H](O)[C@H]4O)cccc31)c1cccc(OC3O[C@H](CO)[C@@H](O)[C@H](O)[C@H]3O)c1C2=O (stereo partly drawn)	PLC-beta3 inh 12
O=C1CC(c2ccc3c(c2)OCO3)C2=C(CCCC2=O)N1 (stereo not drawn)	PLCg1 inh 10
CCOC(=O)C1CCN(C(=O)COc2ccc(C(=O)c3ccccc3)cc2)CC1	none
O=C(NCc1ccccc1)[C@H]1CCCN1C(=O)[C@H]1CCCN1C(=O)c1cccs1	none
O=C(CN1CCCCCC1)Nc1ccc(F)c(F)c1F	none
O=C(CCCc1ccccc1)Nc1cccnc1Cl	PLC-beta3 inh 12
COc1cc(C2C(C#N)=C(N)Oc3cc(O)ccc32)cc2c1OCO2 (stereo not drawn)	GC-A act 53
Clc1cccc(CNc2nc(-c3ccccn3)nnc2-c2ccccc2)c1	none
N#CCCn1cc(/C=C(\C#N)c2nc3ccccc3s2)c(-c2ccc(F)cc2)n1	GC-B act 62
Cn1c(/C(C#N)=C(\O)c2ccc(Br)s2)nc2ccccc21	none
COC(=O)c1cc(NC(=O)CC2SCCNC2=O)cc(C(=O)OC)c1 (stereo not drawn)	none
CCCCn1nnnc1C(c1ccccc1)N1CCN(c2ccc(C)cc2)CC1 (stereo not drawn)	PLC-beta3 inh 11
Cc1ccccc1NC(=O)Cc1nnc(N)s1	none
COc1ccc(N2CSC3=C(C#N)C(c4cccs4)CC(=O)N3C2)cc1 (stereo not drawn)	PLCg1 inh 9.9
CCOc1cccc(C(c2c(C)n(C)n(-c3ccccc3)c2=O)c2c(C)n(C)n(-c3ccccc3)c2=O)c1OC	none
Cc1cccc(-n2ncc3c(NC(C)C)ncnc32)c1	none
Nc1nc(NCc2ccco2)nc(Nc2cccc(F)c2)c1[N+](=O)[O-]	none
CCCc1nc2sc3c(c2c(=O)n1N)CCC3	none
O=C(CCC(=O)c1ccc(F)cc1)OC1CCOC1=O (stereo not drawn)	GC-A act 56
CCOc1cc(N2CCOCC2)c(OCC)cc1NC(=O)Cn1[nH]c(=O)c2ccccc2c1=O	GC-B act 36
O=C(C(=Cc1ccc(F)cc1)c1ccccc1)c1ccc(O)cc1	GC-A act 68
O=C(O)CCSC1CC(=O)N(c2ccccc2)C1=O (stereo not drawn)	none
COc1ccc(-c2cc(C#N)nc(Cl)n2)cc1	GC-A act 78
CCCN=C1N(C)C[C@@H]2[C@@H]3C(=O)N(C)C(=O)[C@@H]3[C@](CC)(C(=O)OC)N12	none
CS(=O)(=O)c1ccc(NC(=O)C2CCCN(C(=O)c3ccc(Cl)cc3)C2)cc1 (stereo not drawn)	none
CCOC(=O)N1CCN(c2ccc(S(=O)(=O)N(Cc3ccccc3)Cc3ccccc3)cn2)CC1	none
C=CCn1c(SCC(=O)Nc2cccnc2Cl)nnc1-c1ccc(Cl)cc1	none
CCC12CN(C(=O)c3ccc(OC)cc3)CC(CC)(CN(C(=O)c3ccc(OC)cc3)C1)C2=O	GC-B act 75
Cc1[nH]c2ccccc2c1N=Nc1ccc(F)cc1	none
CN(C)C(CNC(=O)c1ccccc1C(F)(F)F)c1ccco1 (stereo not drawn)	none
CCCCNc1c(N)n(CC(C)C)c(=O)[nH]c1=O	none
Cn1c(SCc2c(Cl)cccc2Cl)nnc1-c1cccs1	PLCg1 inh 11
N#CC1=C(N)Oc2cc(O)ccc2C1c1ccccc1 (stereo not drawn)	GC-A act 57
Cc1ccc(C(C(=O)NC2CCCC2)N(C(=O)CNC(=O)c2cccs2)c2cccnc2)o1 (stereo not drawn)	none
C#CC1(NC(=S)Nc2cccc(OC)c2)CCCCC1	PLCg1 inh 11
CC(=O)Oc1ccc(/C=C2/C(=O)N(c3ccccc3)N=C2C)cc1	PLCg1 inh 31
O=C(NCc1ccccc1)[C@@H]1CCCN1C(=O)[C@H]1CCCN1C(=O)c1cccs1	PLC-beta3 inh 11
Cc1ccc(CN2CCCN(Cc3ccc(F)cc3Cl)S2(=O)=O)cc1	none
CCCOC1CCCN(C(=O)c2ccc(OC3CCN(C(=O)CCOC)CC3)cc2)C1 (stereo not drawn)	none
CC(C)(C)c1cc(N/C=C\c2nnnn2-c2ccc(Br)cc2)no1	none
Cc1ccc(-c2nc3cnccn3c2Nc2ccccc2)o1	GC-B act 32
COc1cccc(-c2nnc(SCC(=O)NC3CCS(=O)(=O)C3)n2C)c1 (stereo not drawn)	none
O=C(O)c1cc(N2N=C(C(F)(F)F)/C(=C/C=C/c3ccco3)C2=O)ccc1Cl	PLCg1 inh 63
CCOC(=O)c1ccc(N2N=C(C)/C(=C/C=C/c3ccco3)C2=O)cc1	none
Cc1[nH]c2ccccc2c1C(=O)c1cc(Cc2ccccc2)sc1N	GC-A act 48
Cc1nc2ncnn2c(C)c1CCC(=O)O	PLCg1 inh 10
N#CC1=C(N)Oc2cc(N)ccc2C1c1cccc(Br)c1 (stereo not drawn)	GC-A act 46
O=C1CC(c2ccc(F)c(Br)c2)C2=C(CCCC2=O)N1 (stereo not drawn)	none
CCOc1cc(N2CCOCC2)c(OCC)cc1NC(=O)[C@H](C)NC(=O)c1ccco1	none
COC(=O)C(C)(C)NC(=O)c1cccs1	none
Cc1ccc(C2C(C#N)=C(N)Oc3cc(N)ccc32)cc1 (stereo not drawn)	none
Cc1nn(Cc2ccc(F)cc2)c2sc(C(=O)Nc3ccc(N4CCOCC4)cc3N3CCOCC3)cc12	GC-B act 40
O=C(Cn1nnc(-c2ccc(F)cc2)n1)OCC(=O)c1ccccc1	GC-A act 49
O=C(NCc1ccc(OC(F)(F)F)cc1)C1CC2Cn3c(nc4ccccc43)C2N1Cc1ccccc1 (stereo not drawn)	none
CC1CC1C(=O)Nc1nc(-c2ccc(Cl)s2)cs1 (stereo not drawn)	GC-A act 51
CN(C)/C=C(\C#N)C(=O)N/N=C/c1ccc(F)cc1	none
Cc1[nH]n(-c2ccccc2)c(=O)c1C(=O)c1ccccc1	none
O=C(C(=Cc1ccc(O)cc1)c1ccccc1)c1ccccc1	PLCg1 inh 11
C#CCOCCOCCOCCNc1nc(N2CCN(C(=O)[C@H]([C@@H](C)CC)n3cc(CCCCN)nn3)CC2)nc(N2CCN(C(=O)[C@H](C)n3cc(CCC(=O)O)nn3)CC2)n1	GC-B act 53
C/C(=N\NC(=S)NC(C)C)c1ccccc1OC(F)F	none
O=C1CC(Sc2nnnn2-c2ccccc2)C(=O)N1c1cccc(Cl)c1 (stereo not drawn)	GC-B act 36
O=C(Nc1cccnc1)C1CCCN(S(=O)(=O)c2ccccc2)C1 (stereo not drawn)	none

Bioassay records deposited in PubChem by several laboratories.
